According to PubChem BioAssay (NCI):
Compounds without any hit were thinned out: in the full panel of roughly 83,000, 20% have a hit.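 Cell lines were cultured in 96-well plates, exposed to a single compound concentration, and assessed for percent growth 48 hours later.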 A number with no mark means an inactive call. Calls of active or inactive are those of the source. How the source made its calls: active means growth percent below 10; inactive means the rest.

Experiments:
Experiment in all cases: NCI-60 one-dose screen, 48 h (100 = growth as untreated, 0 = no growth, -100 = all killed)
Details in all cases: 10 µM unless noted
[1] = tested on: SR leukemia
[2] = tested on: RPMI-8226 leukemia
[3] = tested on: OVCAR-8 ovarian
[4] = tested on: OVCAR-5 ovarian
[5] = tested on: OVCAR-4 ovarian
[6] = tested on: SK-OV-3 ovarian
[7] = tested on: IGROV1 ovarian
[8] = tested on: OVCAR-3 ovarian
[9] = tested on: HS 578T breast
[10] = tested on: NCI/ADR-RES ovarian

`c1ccc(-c2c(-c3ccccc3)[n+](Cc3ccc4ccccc4c3)c(-c3cccc4ccccc34)n2Cc2ccc3ccccc3c2)cc1` was tested, and the growth [1] was -36.5% (active), the growth [2] was -38.7% (active) and the growth [3] was -44.4% (active). The growth [4] was -47.8% (active), the growth [5] was -81% (active) and the growth [6] was -50.3% (active). The growth [7] was -71.4% (active), the growth [8] was -88% (active) and the growth [9] was -26.9% (active). For the same molecule, the growth [10] was -18.9% (active).
`CN1CCN(C(=O)[C@]23CCC(C)(C)C[C@H]2C2=CC[C@@H]4[C@@]5(C)C/C(=C/c6cccnc6)C(=O)C(C)(C)[C@@H]5CC[C@@]4(C)[C@]2(C)CC3)CC1` gave a growth [1] of 15.5%, a growth [2] of 19.1% and a growth [3] of 54%. It also gave a growth [4] of 100%, a growth [5] of 58.1% and a growth [6] of 83.8%. For the same molecule, the growth [7] was 85.6%, the growth [8] was 52.7% and the growth [9] was 54.2%. The growth [10] was 59.1%.
`CCNC(=O)Oc1ccc(/C(=C(\C)c2ccccc2)c2ccc(OCCCN(C)C)cc2)cc1` was tested, and the growth [1] was 10.2%, the growth [2] was 66.6% and the growth [3] was 86.5%. For the same molecule, the growth [4] was 81.4%, the growth [5] was 84.4% and the growth [6] was 80.7%. The growth [7] was 87.5%, the growth [8] was 85.3% and the growth [9] was 57%. For the same molecule, the growth [10] was 81.6%.
For `O=C(/C(=C/c1ccc([N+](=O)[O-])cc1)SCc1ccc(F)cc1)c1ccc(F)cc1`, the growth [1] was 6.69% (active), the growth [2] was -28.7% (active) and the growth [3] was 93.1%. The growth [4] was 97.9%, the growth [5] was 73.2% and the growth [6] was 103%. The growth [7] was 78%, the growth [8] was 82.9% and the growth [9] was 89.2%. It also gave a growth [10] of 77.1%.
For `CCCCCCNC(=O)Oc1ccc(/C(=C(\C)c2ccccc2)c2ccc(OCCCN(C)C)cc2)cc1`, the growth [1] was 2.09% (active), the growth [2] was 81.6% and the growth [3] was 86.9%. The growth [4] was 85.5%, the growth [5] was 86.9% and the growth [6] was 95.6%. It also gave a growth [7] of 80.4%, a growth [8] of 89.7% and a growth [9] of 74%. It also gave a growth [10] of 81%.
`O=c1c2c(c(=O)n1O)c1c3ccc[nH]c3nc1c1nc3[nH]cccc3c12` showed a growth [1] of 32.2%, a growth [2] of 93.9% and a growth [3] of 67.1%. For the same molecule, the growth [4] was 103%, the growth [5] was 78.7% and the growth [6] was 89.2%. It also gave a growth [7] of 63%, a growth [8] of 98.3% and a growth [9] of 83.3%. It also gave a growth [10] of 89.6%.
`c1ccc2c(-c3nccs3)c[nH]c2c1` showed a growth [1] of 86%, a growth [2] of 104% and a growth [3] of 106%. For the same molecule, the growth [4] was 97.3%, the growth [5] was 110% and the growth [6] was 99.7%. The growth [7] was 101%, the growth [8] was 103% and the growth [9] was 98.3%. It also gave a growth [10] of 103%.
With `CN(C)c1ccc(Nc2c3ccccc3nc3cc(NC(=O)CCN4CCCC4)ccc23)cc1` the growth [1] was -19.3% (active), the growth [2] was -35.5% (active) and the growth [3] was 4.51% (active). For the same molecule, the growth [4] was 11.5%, the growth [5] was -17.9% (active) and the growth [6] was 16.6%. For the same molecule, the growth [7] was 1.29% (active), the growth [8] was -38.6% (active) and the growth [9] was 19.8%. It also gave a growth [10] of 58.3%.
In the case of `CCOc1ccc(Nc2nc(-c3ccc4c(c3)NC(=O)CO4)cs2)cc1`, the growth [1] is reported as 64.6%, the growth [2] is reported as 28% and the growth [3] is reported as 62.8%. It also gave a growth [4] of 92.8%, a growth [5] of 25% and a growth [6] of 100%. For the same molecule, the growth [7] was 94.3%, the growth [8] was 73.7% and the growth [9] was 107%. The growth [10] was 14.4%.
`CCCCCC(=O)Oc1ccc(/C(=C(/C)Cc2ccc(OC)cc2)c2ccc(OCCCN(C)C)cc2)cc1` gave a growth [1] of 10.9%, a growth [2] of 82.7% and a growth [3] of 96.2%. It also gave a growth [4] of 96.4%, a growth [5] of 71.4% and a growth [6] of 81.5%. The growth [7] was 63.9%, the growth [8] was 86.5% and the growth [9] was 59.9%. It also gave a growth [10] of 88.2%.
With `N#C/C(=C\c1ccc(C(F)(F)F)cc1)c1cc2ccccc2[nH]1` the growth [1] was 95.7%, the growth [2] was 72% and the growth [3] was 101%. For the same molecule, the growth [4] was 108%, the growth [5] was 92% and the growth [6] was 93%. The growth [7] was 94.5%, the growth [8] was 104% and the growth [9] was 104%. For the same molecule, the growth [10] was 104%.
`CC1=CCC(OC(=O)C(C)(O)CCC(O)(C(=O)OC2(C)C=CC(O)(C(C)C)CC2)C(C)C)(C(C)C)CC1` (stereo not given) showed a growth [1] of 103%, a growth [2] of 107% and a growth [3] of 105%. For the same molecule, the growth [4] was 108%, the growth [5] was 109% and the growth [6] was 105%. The growth [7] was 101%, the growth [8] was 108% and the growth [9] was 105%. For the same molecule, the growth [10] was 108%.
`O=S(=O)(NCCNc1nccc(-c2c(-c3cccc(O)c3)nc3occn23)n1)c1ccc(Cl)cc1` showed a growth [1] of 106%, a growth [2] of 105% and a growth [3] of 105%. For the same molecule, the growth [4] was 143%, the growth [5] was 126% and the growth [6] was 99.8%. It also gave a growth [7] of 95%, a growth [8] of 113% and a growth [9] of 108%. For the same molecule, the growth [10] was 109%.
In the case of `CC1(C)CC[C@]23CC[C@]4(C)[C@H](CC[C@@H]5[C@@]6(C)CCCNC(C)(C)[C@@H]6CC[C@]54C)[C@H]2[C@H]1OC3`, the growth [1] is reported as -30.2% (active), the growth [2] is reported as -29.7% (active) and the growth [3] is reported as -45.6% (active). For the same molecule, the growth [4] was 8.55% (active), the growth [5] was -51.2% (active) and the growth [6] was 75.8%. For the same molecule, the growth [7] was -58.7% (active), the growth [8] was -31.2% (active) and the growth [9] was -9.12% (active). The growth [10] was -19.6% (active).
